Measured values from PubChem BioAssay AID2283160 (EPA ToxCast).
Results filed as inconclusive are left out. Active and inactive are the calls of the source. The calls were made as follows: active = hit-call score of the fitted dose curve at least 0.9, where 1 is the maximum; inconclusive = response in the unintended direction; inactive = score below 0.9.

These compounds were tested against human Fibroblast Growth Factor Receptor 3 (FGFR3), FGFR3 (gene 2261) (UniProt P22607) (assay: NVS_ENZ_hFGFR3: NovaScreen (NVS) Enzymatic Assay for human Fibroblast Growth Factor Receptor 3 (FGFR3)).
Experimental: NVS_ENZ_hFGFR3 is a biochemical, single-readout assay that uses extracted gene-proteins in a cell-free assay. Measurements were taken 1 hour after chemical dosing in a 384-well plate.NVS_ENZ_hFGFR3 is one of one assay component(s) measured or calculated from the NVS_ENZ_hFGFR3 assay. It is designed to make measurements of enzyme activity, a form of enzyme reporter, as detected with fluorescence intensity signals by Fluorescence and electrophoretic mobility shift technology.Data from the assay component NVS_ENZ_hFGFR3 was analyzed into 1 assay endpoint. This assay endpoint, NVS_ENZ_hFGFR3, was analyzed in the positive analysis fitting direction relative to DMSO as the negative control and baseline of activity. Using a type of enzyme reporter, loss-of-signal activity can be used to understand changes in the enzymatic activity as they relate to the gene FGFR3. Furthermore, this assay endpoint can be referred to as a primary readout, because this assay has produced multiple assay endpoints where this one serves a enzymatic activity function. To generalize the intended target to other relatable targets, this assay endpoint is annotated to the kinase intended target family, where the subfamily is receptor tyrosine kinase.
Binding assays used specific radioligands (tritiated, iodinated) with non-radioactive competitive displacement ligands in agonist or antagonist protocols (as indicated) and various reference compounds and inhibitors to titrate specific binding to receptors and transporters. Most enzyme assays (CYPs, kinases, phosphatases, proteases, HDACs) used recombinant protein and specific substrates (fluorescence mostly, some colorimetric and radioactive) and inhibitors, followed by a biochemical separation of substrate and product. All assays for the biochemical HTS were initially run in duplicate at a single concentration (10 uM for CYP450 assays and 25 uM for all others). Assay-chemical combinations meeting a pre-defined threshold (e.g., 30% inhibition and other criteria defined below) were then run in singleton concentration-response format with maximum concentration of 20 uM for CYPs and 50 uM for all others. Each assay was run with positive and negative controls, and concurrent controls on every plate. The follow-up (secondary) screen tested active chemical-pairs in concentration series, as well as a few additional assays not tested in the primary screen, some selected negative inactives, and several cases re-run in the concentration series for confirmatory purposes.

Sequence of human Fibroblast Growth Factor Receptor 3 (FGFR3), FGFR3 (gene 2261) (P22607 whole entry, looked up): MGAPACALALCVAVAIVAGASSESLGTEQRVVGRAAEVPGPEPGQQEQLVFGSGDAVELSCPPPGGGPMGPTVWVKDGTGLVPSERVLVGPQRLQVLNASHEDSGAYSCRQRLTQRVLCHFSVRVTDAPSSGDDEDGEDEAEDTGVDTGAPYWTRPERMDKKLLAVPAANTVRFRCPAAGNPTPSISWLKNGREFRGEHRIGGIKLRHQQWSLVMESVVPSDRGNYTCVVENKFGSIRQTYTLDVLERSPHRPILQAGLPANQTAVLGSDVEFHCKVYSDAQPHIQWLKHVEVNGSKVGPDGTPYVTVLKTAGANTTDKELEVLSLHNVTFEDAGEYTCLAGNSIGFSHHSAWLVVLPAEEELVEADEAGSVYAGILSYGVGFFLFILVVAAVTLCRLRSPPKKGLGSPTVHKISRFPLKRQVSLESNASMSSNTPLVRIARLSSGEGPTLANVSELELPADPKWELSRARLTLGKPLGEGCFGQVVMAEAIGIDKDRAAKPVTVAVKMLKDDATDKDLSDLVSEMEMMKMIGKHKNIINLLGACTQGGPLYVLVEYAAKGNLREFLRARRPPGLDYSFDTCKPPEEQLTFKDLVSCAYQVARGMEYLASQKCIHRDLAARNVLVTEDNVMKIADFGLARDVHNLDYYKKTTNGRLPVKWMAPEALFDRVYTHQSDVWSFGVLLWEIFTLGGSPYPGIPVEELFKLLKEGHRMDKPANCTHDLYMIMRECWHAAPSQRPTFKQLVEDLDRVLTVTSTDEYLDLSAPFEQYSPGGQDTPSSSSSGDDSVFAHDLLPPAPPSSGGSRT

Question: `S=C([S-])NCCNC(=S)[S-].[Mn+2]` was tested. Which AC50 did it give?
Answer: 40.5 µM (active)

Question: Which outcome does the source give for `CN(C)C(=S)SSC(=S)N(C)C` here?
Answer: inactive

Question: `S=C(S)NCCNC(=S)S.[Mn+2].[S-]C([S-])=NCCN=C([S-])[S-].[Zn+2]` was tested. Which AC50 did it give?
Answer: 38.2 µM (active)

Question: `CCCC1COC(Cn2cncn2)(c2ccc(Cl)cc2Cl)O1` (stereo not given) was tested. Which outcome did it give?
Answer: inactive

Question: `CCCC(=NOCC)C1=C(O)CC(CC(C)SCC)CC1=O` (stereo not given) was tested. Which outcome did it give?
Answer: inactive

Question: `CSc1nnc(C(C)(C)C)c(=O)n1N` was tested. Which outcome did it give?
Answer: inactive

Question: How did the outcome turn out when `COCC(C)N(C(=O)CCl)c1c(C)csc1C` (stereo not given) was run?
Answer: inactive

Question: For `CCCOc1nn(C(=O)NS(=O)(=O)c2ccccc2C(=O)OC)c(=O)n1C`, which outcome is on record?
Answer: inactive

Question: Which outcome does the source give for `CNC(=O)ON=C(SC)C(=O)N(C)C` here?
Answer: inactive

Question: How did the AC50 turn out when `CN(C)[C@@H]1C(=O)C(C(N)=O)=C(O)[C@@]2(O)C(=O)C3=C(O)c4c(O)cccc4[C@@](C)(O)[C@H]3[C@H](O)[C@@H]12` was run?
Answer: 14.5 µM (active)

Question: Which outcome does the source give for `COP(=O)(OC)OC=C(Cl)Cl` here?
Answer: inactive

Question: `CNC(=O)Oc1ccccc1OC(C)C` was tested. Which outcome did it give?
Answer: inactive

Question: `CC(Oc1cccc(Cl)c1)C(=O)O` (stereo not given) was tested. Which outcome did it give?
Answer: inactive

Question: How did the outcome turn out when `CCCCN(CC)c1c([N+](=O)[O-])cc(C(F)(F)F)cc1[N+](=O)[O-]` was run?
Answer: inactive

Question: With `CCOc1cc(Oc2ccc(C(F)(F)F)cc2Cl)ccc1[N+](=O)[O-]` as the compound, how does the outcome read?
Answer: inactive
